Compounds without any hit were thinned out: in the full panel of roughly 79,000, 15% have a hit. Values without a mark were called inactive. Calls of active or inactive are those of the source. Cut-off read from the data, not from the text of the source: active = growth inhibition above about 70%; inactive = the rest.
Assay: NCI Yeast Anticancer Drug Screen. Data for the rad18 strain (AID 177)
Conditions: S. cerevisiae rad18 mutant growth inhibition, hits give high values
Description: Growth inhibition of yeast strains with defined genetic alterations is measured as a screen for potential anti-cancer activity. Selected strains with alterations in DNA damage repair or cell cycle control were exposed to compounds and growth inhibition was measured relative to vehicle treated controls. The strain used in this assay is rad18

Q: Which results are given for `c1cc(-c2sc(-c3ccncc3)c(-c3ccncc3)c2-c2ccncc2)ccn1`?
A: growth inhibition (at 1.2 µM): 10%; growth inhibition (at 3.7 µM): -1%; growth inhibition (at 11.0 µM): 6%; growth inhibition (at 33.0 µM): 23%; growth inhibition (at 100.0 µM): 86% (active)

Q: With `O=c1[nH]c2c([N+](=O)[O-])cccc2c2ccccc12` as the compound, how does the growth inhibition (at 1.2 µM) read?
A: The growth inhibition was 3%.

Q: And the growth inhibition (at 3.7 µM)?
A: The growth inhibition was 9%.

Q: What about the growth inhibition (at 11.0 µM) of the same compound?
A: Its growth inhibition is 26%.

Q: What about the growth inhibition (at 33.0 µM) of the same compound?
A: The growth inhibition was 73% (active).

Q: What about the growth inhibition (at 100.0 µM) of the same compound?
A: Its growth inhibition is 96% (active).

Q: For `CC1=CC(C)(C)SC(SSSC2=NC(C)=CC(C)(C)S2)=N1`, which growth inhibition (at 1.2 µM) is on record?
A: Its growth inhibition is -4%.

Q: What about the growth inhibition (at 3.7 µM) of the same compound?
A: Its growth inhibition is 0%.

Q: What about the growth inhibition (at 11.0 µM) of the same compound?
A: The growth inhibition was 7%.

Q: And the growth inhibition (at 33.0 µM)?
A: The growth inhibition was 23%.

Q: And the growth inhibition (at 100.0 µM)?
A: The growth inhibition was 88% (active).

Q: Which growth inhibition (at 1.2 µM) does the source give for `O=C(CCSC1=NCCCN1)c1ccc(F)cc1` here?
A: Its growth inhibition is -13%.

Q: What about the growth inhibition (at 3.7 µM) of the same compound?
A: Its growth inhibition is -23%.

Q: And the growth inhibition (at 11.0 µM)?
A: Its growth inhibition is -22%.

Q: What about the growth inhibition (at 33.0 µM) of the same compound?
A: Its growth inhibition is 21%.

Q: And the growth inhibition (at 100.0 µM)?
A: Its growth inhibition is 96% (active).

Q: For `O=C1/C(=C/c2ccc(Cl)c(Cl)c2)CNC/C1=C\c1ccc(Cl)c(Cl)c1`, which growth inhibition (at 1.2 µM) is on record?
A: The growth inhibition was 25%.

Q: And the growth inhibition (at 3.7 µM)?
A: Its growth inhibition is 16%.

Q: And the growth inhibition (at 11.0 µM)?
A: Its growth inhibition is 33%.

Q: What about the growth inhibition (at 33.0 µM) of the same compound?
A: The growth inhibition was 64%.

Q: What about the growth inhibition (at 100.0 µM) of the same compound?
A: Its growth inhibition is 94% (active).

Q: Which growth inhibition (at 1.2 µM) does the source give for `C[n+]1c(/C=C/c2ccc(/C=N/NC(=O)c3ccc(C(=O)N/N=C/c4ccc(/C=C/c5cn6ccccc6[n+]5C)cc4)cc3)cc2)cn2ccccc21` here?
A: Its growth inhibition is 46%.

Q: And the growth inhibition (at 3.7 µM)?
A: Its growth inhibition is 98% (active).

Q: And the growth inhibition (at 11.0 µM)?
A: The growth inhibition was 95% (active).

Q: And the growth inhibition (at 33.0 µM)?
A: The growth inhibition was 96% (active).

Q: What about the growth inhibition (at 100.0 µM) of the same compound?
A: The growth inhibition was 93% (active).

Q: Which results are given for `N#CCC(=O)N/N=C(\c1ccccc1)C(c1ccccc1)C1(O)C(=O)Nc2c(Cl)ccc(Cl)c21` (stereo not given)?
A: growth inhibition (at 1.2 µM): 3%; growth inhibition (at 3.7 µM): 8%; growth inhibition (at 11.0 µM): 15%; growth inhibition (at 33.0 µM): 24%; growth inhibition (at 100.0 µM): 39%

Q: With `O/N=c1/ccn(O)c2ccccc12` as the compound, how does the growth inhibition (at 1.2 µM) read?
A: The growth inhibition was 96% (active).

Q: And the growth inhibition (at 3.7 µM)?
A: The growth inhibition was 98% (active).

Q: And the growth inhibition (at 11.0 µM)?
A: The growth inhibition was 97% (active).

Q: And the growth inhibition (at 33.0 µM)?
A: Its growth inhibition is 97% (active).

Q: What about the growth inhibition (at 100.0 µM) of the same compound?
A: Its growth inhibition is 97% (active).

From PubChem BioAssay (NCI)
